Assay outcomes (PubChem BioAssay)
In the library only some 4% were active in any assay of this set; here they are far more common.
RAD52 inh: blocks human RAD52 DNA annealing. inhibition, % at 18.7 µM. P43351. recombinant RAD52 DNA annealing, FRET fluorescence. 360,000 tested, 0.46% active;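 active = every replicate showing at least 50% inhibition; inconclusive = mean inhibition at least 50% but not in every replicate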
Target sequence (P43351 whole entry, looked up): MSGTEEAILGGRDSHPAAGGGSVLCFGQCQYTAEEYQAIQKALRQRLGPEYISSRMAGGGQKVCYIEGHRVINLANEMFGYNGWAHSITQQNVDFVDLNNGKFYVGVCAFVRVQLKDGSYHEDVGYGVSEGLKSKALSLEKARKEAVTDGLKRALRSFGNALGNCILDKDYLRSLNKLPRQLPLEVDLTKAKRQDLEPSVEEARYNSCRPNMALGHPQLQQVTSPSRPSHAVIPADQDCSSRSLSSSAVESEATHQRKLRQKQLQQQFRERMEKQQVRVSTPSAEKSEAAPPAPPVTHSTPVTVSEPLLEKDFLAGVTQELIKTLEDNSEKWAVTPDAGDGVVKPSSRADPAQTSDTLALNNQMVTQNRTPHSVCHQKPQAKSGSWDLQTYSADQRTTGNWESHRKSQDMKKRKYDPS
FGF22 binding: shifts melting point of recombinant human FGF22; 340,000 tested, 1.5% active; AID 651658; recombinant FGF22 thermal shift, SYPRO orange fluorescence; percent of sucrose octasulfate shift, DMSO zero; activity (Tm shift, normalised), % at 9.99 µM;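 active = mean Tm shift, scaled 0 neutral to 100 positive control, at about 1.3% or above, every replicate too, limit read from the data; inconclusive = no clear call, values can overlap the other calls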
Target sequence (Q9HCT0 whole entry, looked up): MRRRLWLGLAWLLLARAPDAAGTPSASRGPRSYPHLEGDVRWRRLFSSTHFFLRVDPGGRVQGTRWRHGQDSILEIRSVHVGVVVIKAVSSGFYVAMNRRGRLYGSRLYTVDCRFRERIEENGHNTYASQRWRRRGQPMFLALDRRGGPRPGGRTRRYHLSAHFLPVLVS
DENV2 CPE rescue: inhibitors of DENV2 cytopathic effect; DENV2-infected cells, cytopathic effect rescue, plate reader; CPE inhibition, % at 9.99 µM; 350,000 tested, 1.7% active; AID 651640; in the data active = CPE inhibition above about 20%, passing the limit was not always enough; inconclusive = no clear call, values can overlap the other calls; tested in BHK-21 cells
ERAP1 inh: inhibitors of human ERAP1 aminopeptidase | Q9NZ08 | recombinant ERAP1, Leu-AMC fluorescence, 60 min | inhibition, % at 10.7 µM | 340,000 tested, 0.15% active | AID 652197;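 active = mean replicate inhibition of at least 30%, or all replicates individually reaching that 30% level; inactive = mean below 30% and not every replicate reaching it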
MLL AF4-AF9 inh: MLL-AF4/AF9 protein interaction inhibition | inhibition, % at 10 µM | AID 651704 | AlphaScreen, biotin-AF4 peptide binding to FLAG-AF9 | 350,000 tested, 0.47% active;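 active = every replicate reaching a set inhibition limit, whatever the replicate mean, cut at about 25% in these data; inconclusive = mean inhibition reaches that limit but some replicates miss it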
Hits are given with their value; 0 = inactive; ? = inconclusive; - = no result given; ! = not confirmed by another sample.

SMILES	RAD52 inh	FGF22 binding	DENV2 CPE rescue	ERAP1 inh	MLL AF4-AF9 inh
COCCN(C(=O)CCc1nnc(CCc2c[nH]c3ccccc23)o1)C(C)C	0	43.7	0	0	0
C[C@H]1CN([C@@H](C)CO)C(=O)Cc2cc(NC(=O)Nc3ccc4c(c3)OCO4)ccc2O[C@@H]1CN(C)S(C)(=O)=O	0	-	26.1	0	0
CCOc1ccc2[nH]cc(S(=O)(=O)c3ccc(C)cc3)c(=O)c2c1	0	0	60.4	0	0
CCN(C(=O)COC(=O)c1ccccc1OCc1ccc(Cl)cc1)C1CCS(=O)(=O)C1 (stereo not given)	0	43.4	0	0	0
COCC(=O)Nc1ccc2c(c1)[C@@H]1C[C@H](CC(=O)OC)O[C@H](CO)[C@@H]1O2	0	0	28!	0	0
CN1CCN(/N=C/c2cccc(Cl)c2Cl)CC1	0	44	0	0	0
CN(C)C(=O)c1cccc(-c2ccc([C@@H]3[C@H]4CN(C(=O)CC5CC5)CC(=O)N4[C@H]3CO)cc2)c1	0	-	0	0	0
Cc1c(C)c2c(OCC(=O)N3CCC(O)CC3)cc3c(c2oc1=O)CCC(C)(C)O3	0	0	46.6	-	0
Cc1nnc(SCC(=O)N(C2CCCCC2)C2CCS(=O)(=O)C2)n1N (stereo not given)	0	0	34.9	0	0
COc1ccc(NC(=O)Nc2cccc3c2O[C@@H](CN(C)C(=O)Nc2cccc4ccccc24)[C@H](C)CN([C@@H](C)CO)C3=O)cc1	-	0	0	-	-
Cc1noc(C)c1NC(=O)N(C)C[C@H]1Oc2c(NS(=O)(=O)c3ccc(Cl)cc3)cccc2C(=O)N([C@@H](C)CO)C[C@@H]1C	0	0	0	0	0
CC(=O)N1CCCCN2[C@@H](CO)[C@H](c3ccc(C#Cc4ccccc4F)cc3)[C@@H]2C1	0	0	23	0	0
COc1ccc(NC(=O)Nc2ccc3c(c2)CC(=O)N([C@H](C)CO)C[C@@H](C)[C@H](CN(C)S(=O)(=O)c2ccc(C)cc2)O3)cc1	0	0	34.3	0	0
Cc1cc(NC(=S)NC(=O)CC(C)C)ccc1Br	0	35.2	0	0	0
O=C(C[C@H]1C=C[C@H](NS(=O)(=O)c2ccccc2)[C@H](CO)O1)N1CCC(Cc2ccccc2)CC1	0	-	96	-	0
CCS(=O)(=O)Nc1ccc2c(c1)C(=O)N(C)[C@H]1CC[C@H](CC(=O)NC)O[C@@H]1CO2	0	-	0	0	0
OCc1ccccc1OCCCN1CCC(Cc2ccccc2)CC1	0	0	0	0	0
COc1ccc2c3c([nH]c2c1)[C@H](CO)N(C(=O)c1cccnc1)CC31CCN(C(=O)c2cccnc2)CC1	0	0	0	0	0
COc1ccc(S(=O)(=O)N(C)C[C@@H]2Oc3ccc(NS(=O)(=O)c4cccs4)cc3CC(=O)N([C@@H](C)CO)C[C@H]2C)cc1	0	0	0	0	0
COCC(=O)N1C[C@H](C)[C@@H](OC)CN(C)C(=O)c2cc(NC(=O)Nc3cccc(F)c3)ccc2OC[C@H]1C	0	0	0	0	0
C[C@@H]1CN([C@@H](C)CO)C(=O)c2cc(NC(=O)Nc3ccc(C(F)(F)F)cc3)ccc2O[C@@H]1CN(C)C(=O)NC1CCCCC1	0	0	101	0	0
CC(C)C(=O)Nc1ccc2c(c1)C(=O)N(C)[C@@H]1CC[C@H](CC(=O)NCc3ccccc3F)O[C@@H]1CO2	-	0	0	-	-
Cc1ccc(OCC(=O)NC2CCSc3ccccc32)cc1 (stereo not given)	0	0	25.8	0	0
CCC(=O)N(C)C[C@@H]1Oc2ncc(C3=CCCC3)cc2C(=O)N([C@@H](C)CO)C[C@H]1C	0	0	0	0	0
CCN1CCN(Cc2ccc(NC(=O)c3ccc(C)c(NC(=O)c4ccno4)c3)cc2C(F)(F)F)CC1	0	0	0	0	0
SMILES	RAD52 inh	FGF22 binding	DENV2 CPE rescue	ERAP1 inh	MLL AF4-AF9 inh
CCS(=O)(=O)N[C@H]1C=C[C@@H](CC(=O)NCc2ccc(Cl)cc2)O[C@@H]1CO	0	0	0	0	0
COCC(=O)Nc1ccc2c(c1)OC[C@H](C)N(C(=O)COC)C[C@H](C)[C@@H](OC)CN(C)C2=O	0	0	0	0	0
COc1cccc(CNC(=O)CCC2CCCN(C/C=C/c3ccccc3OC)C2)c1 (stereo not given)	0	0	0	0	0
CCC(=O)N1[C@H](CO)[C@@H](c2ccc(-c3cccc(F)c3)cc2)[C@@H]1CN(C)C(C)=O	0	0	34	0	0
CC1=CC(C)(C)Nc2ccccc21	0	0	28.1	0	-
Cc1ccc(SCC(=O)NNC(=O)c2cncc(Br)c2)cc1	0	0	33.6	0	0
CC(=O)OCC1OC(COC(C)=O)(c2ccc(C)cc2)C(OC(C)=O)C1OC(C)=O (stereo not given)	0	51.1	0	0	0
COc1ccc(S(=O)(=O)N(C)C[C@@H]2Oc3ccc(NC(=O)CCC(F)(F)F)cc3CC(=O)N([C@H](C)CO)C[C@H]2C)cc1	0	0	0	0	0
Cc1nnc(SCC(=O)N2CCCC(C(=O)c3ccc(Cl)cc3)C2)o1 (stereo not given)	0	43.4	0	0	0
CCN1CCN(Cc2ccc(NC(=O)c3cc(NC(=O)N4CCNC4=O)cc(OC)c3)cc2C(F)(F)F)CC1	0	0	0	0	0
O=C(O)CCn1cc(/C=C2\SC(=S)NC2=O)c(-c2ccccc2)n1	0	-	0	0	0
COc1ccc2c3c(n(C)c2c1)[C@@H](CO)NCC31CN(C(=O)c2cccc(F)c2)C1	0	-	0	0	0
CCNC(=O)C[C@H]1CC[C@H](NC(=O)C2CC2)[C@H](CO)O1	0	0	0	0	0
Cc1noc(C)c1NC(=O)Nc1ccc2c(c1)CC(=O)N([C@@H](C)CO)C[C@@H](C)[C@H](CN(C)S(=O)(=O)c1ccccc1)O2	0	0	0	0	0
C[C@@H]1CN([C@@H](C)CO)C(=O)c2cc(C#Cc3ccccc3F)cnc2O[C@@H]1CN(C)C(=O)Cc1cccnc1	0	0	0	0	0
CC(C)NC(=O)Nc1cccc2c1O[C@@H](CN(C)C(=O)Nc1ccc(F)cc1)[C@@H](C)CN([C@H](C)CO)C2=O	0	0	22	0	0
C[C@@H]1CCCCO[C@@H](CN(C)C(=O)Nc2cccc3ccccc23)[C@H](C)CN([C@H](C)CO)C(=O)c2cc(NC(=O)CCC(F)(F)F)ccc2O1	-	0	99.1	-	-
COc1cc2c(cc1OC)C(C1C(=O)CC(C)(C)CC1=O)N(C(=O)CCl)CC2 (stereo not given)	0	0	?	0	0
O=C(C[C@@H]1C[C@@H]2c3cc(NC(=O)c4ccc5c(c4)OCO5)ccc3O[C@@H]2[C@@H](CO)O1)NC1CCCC1	0	0	33.5	0	0
CCCOc1ccc(C(=O)Nc2ccc(S(=O)(=O)N3CCN(C)CC3)cc2)cc1	0	0	0	0	0
Cc1c(C(=O)NCc2ccc3c(c2)cc(C)n3C)cccc1[N+](=O)[O-]	0	0	0	0	0
C[C@@H]1CN([C@H](C)CO)C(=O)c2cc(NC(=O)CCC(F)(F)F)ccc2O[C@@H](C)CCCCO[C@H]1CN(C)C(=O)c1ccccc1	0	0	0	0	0
C[C@@H](NC(=O)N(C)C[C@H]1OCc2ccccc2-c2c(n(C)c3ccccc23)C(=O)N([C@@H](C)CO)C[C@@H]1C)c1ccccc1	0	0	0	0	0
